Assay results: PubChem BioAssay (NCI)
“And” between values parts separate entries of the source, which are not always exact repeats. Equal values may be shown once. The panel holds about 83,000 compounds, 20% with a hit somewhere; the sample as a whole holds those more often.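 The test compound was applied at a single concentration to cells in 96-well plates for 48 hours, and percent growth was recorded.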 The source made the active and inactive calls. The calls were made as follows: active = growth percent below 10; inactive = the rest.

Key:
Test in all cases: NCI-60 one-dose screen, 48 h (100 = growth as untreated, 0 = no growth, -100 = all killed)
Conditions in all cases: 10 µM unless noted
[1] = test system: NCI-H23 lung
[2] = test system: NCI-H226 lung
[3] = test system: NCI-H322M lung
[4] = test system: HOP-62 NSCLC
[5] = test system: NCI-H460 lung
[6] = test system: HOP-92 NSCLC
[7] = test system: NCI-H522 lung
[8] = test system: 786-0 renal
[9] = test system: COLO 205 colon
[10] = test system: A549/ATCC NSCLC

Measured: growth

COc1ccc2oc3cc(NCCN(C)C)ccc3c(=O)c2c1
inactive: [1] 112% and 83% | [2] 109% and 102% | [3] 76.5% | [4] 88.2% and 54.1% | [5] 97.7% and 61.7% | [6] 88.2% and 82.1% | [7] 65.7% | [8] 103% and 76.9% | [9] 84.3% and 47.7%

CC1OS(=O)OC1C (stereo unspecified)
inactive: [1] 101% and 95.8% | [2] 103% and 101% | [3] 108% and 94% | [4] 101% and 105% | [5] 104% and 102% | [6] 114% and 96.3% | [7] 68.9% and 94.9% | [8] 103% and 105% | [9] 112% and 102%

Cc1c(O)nc(N)[nH]c1=O
inactive: [1] 93.8% | [2] 106% | [3] 104% | [4] 99.7% | [5] 104% | [6] 108% | [7] 99.5% | [8] 114% | [9] 116%

CC1(CO)CCCC1NCCNC1CCCC1(C)CO (stereo unspecified)
inactive: [1] 109% and 107% | [2] 99.5% and 102% | [3] 139% and 98.2% | [4] 109% and 100% | [5] 104% and 112% | [6] 82.8% and 101% | [7] 94.3% | [8] 101% and 102% | [9] 114% and 103%

Oc1ccc(O)c(-c2ccccc2)c1
inactive: [1] 63.1% | [2] 54.9% | [3] 42.9% | [4] 46.6% | [5] 19.7% | [6] 85.8% | [8] 65.6% | [9] 85.9%
active: [7] -68.3%

C#CCOC(=O)C(N)CS (stereo unspecified)
inactive: [1] 109% | [2] 99.9% | [3] 97.6% | [4] 93.2% | [5] 103% | [6] 93.9% | [7] 111% | [8] 106% | [9] 106%

O=C(NC(CSSCC(NC(=O)OCc1ccccc1)C(=O)O)C(=O)O)OCc1ccccc1 (stereo unspecified)
inactive: [1] 93.2% and 97.3% | [2] 86.1% | [3] 92.9% and 102% | [4] 95% and 81.8% | [5] 95% and 107% | [6] 63.8% and 78.5% | [7] 70.3% | [8] 91.2% and 91.1% | [9] 96.4% and 91.5%

O=C(O)/C=C/C=C/c1ccccc1
inactive: [1] 104% and 99.9% | [2] 99.4% and 100% | [3] 104% and 107% | [4] 102% and 105% | [5] 107% and 112% | [6] 99.5% and 102% | [7] 94.8% and 106% | [8] 105% and 109% | [9] 105% and 113%

COc1cc2c(cc1O)C(=O)CCCC2
inactive: [1] 91.8% | [2] 102% | [3] 102% | [4] 91.5% | [5] 103% | [6] 82.9% | [7] 70.6% | [8] 94.9% | [9] 143%

O=c1[nH]c(=O)n(C2OC(CO)C(O)C2O)cc1I (stereo unspecified)
inactive: [1] 104% and 108% | [2] 91.8% and 117% | [3] 100% and 102% | [4] 101% and 96.4% | [5] 116% and 125% | [6] 77.7% | [7] 80.5% and 112% | [8] 105% and 108% | [9] 114% and 102%

Cc1ccc(NC(=S)N/C=C(\c2ccccc2)S(=O)Cc2ccccc2)c(C)c1 (stereo unspecified)
inactive: [1] 99.7% | [2] 90.2% | [4] 95.8% | [5] 101% | [6] 80.1% | [7] 90.5% | [8] 98.2% | [9] 104%

O=c1[nH]nnc2cc(Cl)ccc12
inactive: [1] 94.4% and 92.2% | [2] 104% and 93.2% | [4] 105% and 89.1% | [5] 114% and 101% | [6] 109% | [7] 103% and 106% | [10] 101% | [8] 117% and 94.5% | [9] 112% and 117%

NCCSSC/C=C\CSSCCN
inactive: [1] 102% | [2] 90.1% | [4] 98.4% | [5] 97.5% | [6] 84.6% | [7] 88.1% | [10] 90.1% | [8] 99% | [9] 113%

O=[N+]([O-])c1ccc(N/N=C/C2CCCCCC2)c([N+](=O)[O-])c1
inactive: [1] 99.9% | [2] 101% | [4] 97% | [5] 94.6% | [6] 82.6% | [7] 78.5% | [10] 79.9% | [8] 96.7% | [9] 94.6%

Cc1ccc([N+](=O)[O-])cc1Br
inactive: [1] 110% | [2] 98.4% | [4] 89.4% | [5] 94.4% | [6] 106% | [7] 88% | [10] 77.6% | [8] 96.6% | [9] 99.9%

N=c1sc2ccccc2n1CC(=O)O
inactive: [1] 108% | [2] 98.1% | [4] 88.8% | [5] 109% | [6] 82.1% | [7] 87.1% | [10] 83.7% | [8] 101% | [9] 106%

ON=C(C1CCCCC1)C1CCCCC1
inactive: [1] 97.8% | [2] 102% | [4] 99.5% | [5] 108% | [6] 85.7% | [7] 107% | [10] 95.9% | [8] 99.9% | [9] 109%

COCCCNC1=C(C#N)C(=O)NC(c2cccs2)S1 (stereo unspecified)
inactive: [1] 104% | [2] 98.4% | [4] 99.9% | [5] 99.2% | [6] 107% | [7] 127% | [10] 103% | [8] 106% | [9] 110%

CNc1ccc(Cl)cc1S(=O)(=O)c1ccccc1[N+](=O)[O-]
inactive: [1] 87.9% and 98.3% | [2] 114% and 103% | [4] 147% and 94.8% | [5] 107% and 108% | [6] 93% and 100% | [7] 78.3% and 75% | [10] 23.3% and 94.4% | [8] 116% and 100% | [9] 117%

C(#CCN1CCOCC1)CCCN1CCOCC1
inactive: [1] 109% and 105% | [2] 100% and 115% | [4] 93.5% and 99.9% | [5] 114% and 111% | [7] 105% and 95.4% | [8] 110% and 100% | [9] 105% and 104%

N#Cc1c[nH]n2ccnc12
inactive: [1] 99.3% | [2] 96% | [4] 86% | [5] 119% | [6] 99.5% | [7] 87.8% | [10] 86.7% | [8] 97.3% | [9] 109%

CC(=O)Nc1ccc2oc(=O)ccc2c1
inactive: [1] 101% | [2] 96.5% | [4] 96.7% | [5] 109% | [6] 95% | [7] 93.3% | [8] 81.6% | [9] 107%

O=C(O)c1cc(=O)[nH]c(=O)[nH]1
104% (inactive) and 4.68% (active): [1]
inactive: [2] 102% and 95% | [4] 115% and 107% | [5] 111% and 91.4% | [7] 89.7% and 18.9% | [10] 98.3% | [8] 96.5% and 103% | [9] 99.6% and 89.3%

CC(C)=NOC(C)C(=O)O (stereo unspecified)
inactive: [1] 108% | [2] 104% | [4] 110% | [5] 107% | [6] 73% | [7] 111% | [10] 98.8% | [8] 97.8% | [9] 111%
